HT1080-NT tox = kills 2HG-producing HT-1080-NT fibrosarcoma cells. AID 686970. 1.6% of 360,000 active. HT-1080-NT fibrosarcoma viability, CellTiter-Glo ATP luminescence, 48 h. Potency, µM (series often up to 46.1 µM), without a hit: top-dose activity, negative = less viability, actives largely listed as cytotoxic;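 note: NT is the 2HG producing partner of a matched IDH1 knockdown line; 0% = DMSO-treated cells and -100% = media-only wells without cells; nearly all actives have a fitted effect of over 55% in size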
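750 cells/well, RPMI + 5% FBS; 2 h settle, compound pin-transfer, 48 h at 37 degrees C. CellTiter-Glo 10 min RT, luminescence. Normalized to DMSO and media-only wells.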
KB-V1 cytotox = KB-V1 MDR subline cytotoxicity; 3.4% of 400,000 active; KB-V1 MDR cells viability, CellTiter-Glo, 72 h; Potency, µM (doses to about 46.1 µM), hits mostly cytotoxic; AID 1347076; note: nearly all actives have a fitted effect of over 60% in size
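qHTS viability screen in drug-selected KB-V1 MDR cells: 72 h compound treatment at 37 degrees C, ATP luminescence end point.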
HT1080 IDH1KD tx = kills HT-1080 cells with IDH1 knockdown; 2% of 360,000 active; HT-1080 IDH1 knockdown viability, ATP luminescence, 48 h; Potency, µM (titrated, usually from 46.1 µM), without a hit: at the highest dose activity, negative = toxicity, hits mostly cytotoxic;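 note: 0% = DMSO wells and -100% = cell-free medium wells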
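Viability of IDH1-knockdown HT-1080 fibrosarcoma cells was assessed by CellTiter-Glo after 48 h at 37 °C with titrated compound; concentration-effect curves were classified by fit quality and response size.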
KB-3-1 tox = kills parental KB-3-1 adenocarcinoma cells; Potency, µM (titrated, usually from 46.1 µM), actives largely listed as cytotoxic; KB-3-1 viability, CellTiter-Glo ATP luminescence, 72 h; 1.4% of 400,000 active; note: nearly all actives have a fitted effect of over 60% in size
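Here the drug-naive KB-3-1 line serves as comparator for MDR sub-line selectivity; cells received compound titrations, 72 h at 37 °C, then CellTiter-Glo readout.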
TDP1 cell noCPT = qHTS for Inhibitors of human tyrosyl-DNA phosphodiesterase 1 (TDP1): qHTS in cells in absence of CPT; DT40 Tdp1-/- hTDP1 cells, no CPT, ATP luminescence, 48 h; Potency, µM (highest dose often 46.2 µM), inactives show at the highest dose activity change, negative = growth inhibition, most hits filed as inhibitors; 15% of 420,000 active; AID 686978, 2013; note: nearly all actives have a fitted effect of over 55% in size
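Stably hTDP1-transfected Tdp1-null chicken DT40 cells were treated with library compounds minus camptothecin and grown for at least 48 hr at 37 °C, after which cellular ATP was quantified by luminescence.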
DT40 TDP1 CPT = growth inhibition of DT40 Tdp1-/-;hTDP1 cells with camptothecin (screen for TDP1 inhibitors); chicken DT40 Tdp1-/-;hTDP1 cells + 20 nM CPT, ATP luminescence, 48 h; Potency, µM (doses to about 46.2 µM), for inactives: top-dose activity change, negative = growth inhibition, hits mostly inhibitors; 12% of 420,000 active; AID 686979; note: nearly all actives have a fitted effect of over 55% in size
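Chicken DT40 Tdp1-/- cells stably complemented with human TDP1 were seeded at 400 cells/well in medium containing 20 nM camptothecin, exposed to pin-transferred compounds, and grown at 37 °C for at least 48 hr. Viability was read as ATP luminescence.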
Active calls of the source: *; i = inactive; ? = inconclusive; nt = no result shown; [ ] = remark or other dose. Sampled rows, rich in hits. Any-hit rate of the full collection: about 19%. Calls come from the whole dose curve; as a rule, active = well fitted curve in the direction sought with a large enough effect; inconclusive = small, poorly fitted or top-dose-only effect, or another doubt; inactive = no such curve, though single readings can be large; an effect the other way counts as inactive or inconclusive. Unless noted, % is set by controls: 0 for no effect and ±100 for the full control effect; potency is the fitted concentration of half-maximal effect.

SMILES	HT1080-NT tox	KB-V1 cytotox	HT1080 IDH1KD tx	KB-3-1 tox	TDP1 cell noCPT	DT40 TDP1 CPT
CCCc1cc(C(=O)NNC(=S)NC2CCCCC2)cs1	-1.5%	i	1.3%	i	?	?
CCCNC(=O)C1(C)CCN(C(=O)c2cccc(Cl)c2)C1 (stereo not drawn)	?	i	20.6%	i	-1.8%	2.2%
COc1cc(C[C@@H]2C(=O)OC[C@H]2Cc2ccc(OC)c(OC)c2)ccc1O	-0.2%	i	-10.5%	i	2.59µM*	2.31µM*
O=C(NC1CCCC1)C(c1ccco1)N(Cc1ccccc1)C(=O)c1csnn1 (stereo not drawn)	1.6%	13µM*	-5.2%	i	0.1%	-17.2%
Cc1ccc(-c2nn(-c3ccccc3)cc2C=C2SC(=S)N(CCS(=O)(=O)O)C2=O)cc1	?	i	-29.6%	?	?	-23.0%
CCOC(=O)C1CCCN(C(=O)Cn2nc(CC)n3c(cc4occc43)c2=O)C1 (stereo not drawn)	nt	i	nt	i	?	?
CC(C)(C)c1ccccc1NC(=O)c1cnn2c(C(F)F)cc(-c3ccccc3)nc12	nt	i	nt	i	-22.9%	-23.8%
CC(C)C(NC(=O)c1ccoc1)c1nnc2n1CCN(C(=O)/C=C/c1ccc(F)cc1)CC2 (stereo not drawn)	nt	nt	nt	nt	-21.2%	1.1%
COc1cc(S(=O)(=O)Nc2ccc(C)cc2)ccc1N=Cc1c(C)[nH]n(-c2ccc(C)cc2)c1=O	?	?	?	?	13µM*	-23.1%
COc1ccc(CCNC(=O)c2nnn(-c3cccc(C)c3)c2N)cc1OC	9.3%	9.2µM*	0.6%	i	?	?
OCC(O)COc1cccc2ccccc12 (stereo not drawn)	nt	nt	nt	nt	-0.5%	0.5%
O=C(NCCc1ccc2c(c1)OCCO2)c1cc(S(=O)(=O)N2CCCC2)ccc1Br	5.7%	20.6µM*	-1.1%	?	?	?
O=C(NCC(c1cccnc1)N1CCN(c2ccccc2)CC1)OCc1ccccc1 (stereo not drawn)	10.7%	2.59µM*	2.9%	i	?	?
COc1ccc(CN(C(=O)c2snc(C(N)=O)c2N)C(C(=O)NC2CCCC2)c2ccco2)cc1 (stereo not drawn)	4.2%	?	1.2%	i	?	11.2%
COc1ccc(-c2noc(CN(C(=O)c3ccc(C)cc3C)C(C)C)n2)cc1	nt	i	nt	?	14.6µM*	23.1µM*
CCCOc1cccc(C2c3c(oc4ccccc4c3=O)C(=O)N2c2nncs2)c1 (stereo not drawn)	nt	nt	nt	nt	?	14.6µM*
COc1ccc(O)c(CN2CCC3(CCC(CNC(=O)C4CCCO4)O3)CC2)c1 (stereo not drawn)	nt	nt	nt	nt	-1.0%	-0.2%[9.04 µM]
O=S(=O)(c1ccc(F)cc1)N1CCC(c2nc3ccccc3[nH]2)CC1	-25.4%	?	-0.9%	i	?	-26.1%
CN(C)c1ccc(C(CNS(=O)(=O)c2ccc(Br)cc2)N2CCOCC2)cc1 (stereo not drawn)	nt	i	nt	i	?	?
COc1cccc(C(=O)Nc2ccc3nc(N4CCOCC4)cc(C)c3c2)c1	-2.3%	i	1.4%	i	20.6µM*	16.4µM*
COc1ccc(Cl)cc1NC(=O)Cn1nnc2sc(-c3ccccc3)cc2c1=O	nt	i	nt	i	?	?
CCN(CCCNC(=O)CCCn1c(=O)[nH]c2ccccc2c1=O)c1cccc(C)c1	-8.0%	i	-9.3%	i	20.6µM*	?
C/C(=N/NC(=O)c1cc(-c2ccccc2)nc2c(Cl)cccc12)c1cccnc1	-2.7%	nt	?	nt	-27.8%	10.1%
CCc1ccc(NCCC(=O)c2ccc(Cl)cc2)cc1	0.2%	i	-4.6%	i	15.8µM*	20.6µM*
Nc1cc(N)nc(SCC(=O)Nc2ccccc2N2CCOCC2)n1	-18.8%	i	4.9%	i	-9.6%	-0.2%
SMILES	HT1080-NT tox	KB-V1 cytotox	HT1080 IDH1KD tx	KB-3-1 tox	TDP1 cell noCPT	DT40 TDP1 CPT
O=C(C[C@@H]1CC[C@@H]2[C@H](COC[C@H](O)CN2S(=O)(=O)c2ccccc2)O1)Nc1ccccc1	17.8%	i	15.7%	i	?	?
COC(=O)c1c(NC(=O)C2CCCCC2)sc2c1CCN(C(C)C)C2	-0.2%	?	-3.3%	i	?	?
O=C(Nc1cccc(Cl)c1)Nc1ccccc1C(=O)O	-5.2%	?	?	?	-14.3%	-3.1%
O=C(O)c1ccc2ccc3ccccc3c2c1	18.3%	i	17.2%	i	0.9%	2.8%
Cn1c(=O)c2c(ncn2CCOC(=O)C(C)(C)Oc2ccc(Cl)cc2)n(C)c1=O	-4.8%	?	3.7%	i	?	-18.5%
CCOC(=O)C1Nc2ccccc2C2c3ccccc3CC12 (stereo not drawn)	-0.5%	i	-1.6%	i	2.59µM*	20.6µM*
N=c1c(C(=O)NCc2ccc(F)cc2)cc2c(=O)n3ccccc3nc2n1Cc1ccco1	3.4%	?	-16.8%	i	16.4µM*	16.4µM*
Cc1ccc(-c2noc(-c3cccnc3N(C)Cc3ccc(Cl)cc3)n2)cc1	nt	i	nt	i	-17.1%	-17.8%
O=S(=O)(c1ccccc1)[C@@]1(c2ccccc2)C[C@@H]2ON=C(c3cccc(Br)c3)[C@@H]2C1	16.1%	i	8.3%	?	3.66µM*	4.61µM*
CCc1nc2ccc(C(=O)Nc3ccc(C(N)=O)cc3)cn2c1N(C)CCC(C)C	?	i	-23.4%	i	23.1µM*	18.4µM*
c1ccc(CNc2nc(-c3ccc4c(c3)OCO4)nc3ccccc23)cc1	nt	nt	nt	nt	?	-2.9%
O=C(Nc1nnc(-c2cc(Cl)ccc2Cl)o1)c1ccc2c(c1)OCCO2	nt	nt	nt	nt	16.4µM*	?
CCOC(=O)/C=c1/s/c(=C/c2ccc3cc(OC)ccc3c2)c(=O)n1CC(=O)NCC1CCCO1 (stereo not drawn)	4.8%	i	13.5%	?	10.3µM*	16.4µM*
CCOC(=O)C1(Cc2ccccc2C)CCCN(C(=O)CCn2nccc2C)C1 (stereo not drawn)	13.9%	i	-0.6%	i	13µM*	?
